Measurements: PubChem BioAssay AID504558 (Broad Institute, 2011)
Screen size: about 350,000 compounds; about 2,400 (0.69%) were called active. Rule as the data show it: active = inhibition above about 41%; inconclusive = no clear call, values can overlap the other calls; inactive = below that. The list comes from a sample in which actives are over-represented; it also holds similar structures and randomly drawn compounds.

assay: EBV LMP1-driven NF-kappaB luciferase reporter inhibitors, primary screen, cell-based, luminescence, single point (AID 504558); conditions: LMP1-induced NF-kappaB luciferase reporter cells, at 12.5 µM, stronger effect = higher value;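 also: 0% = neutral control wells and 100% = reference inhibitor control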

inhibition, active:
CCOC(=O)c1c(C)[nH]c2c1-c1ccccc1C(=O)C2=O 92.7%
COC(=O)c1sc(NC(=O)c2ccc(OC)cc2OC)nc1C 56.8%
COC(=O)Cc1[nH]n(-c2nc3ccccc3s2)c(=O)c1C(C)=Nc1ccc(OC)cc1 59.5%
COc1ccc(C(=O)Nc2cc(C)c(NC(=O)c3ccccc3OC)cn2)cc1 40.6%
O=C(C1CC1)N1N=C(c2ccc(Br)cc2)CC1(O)C(F)(F)F (configuration not stated) 48.3%
COc1ccc(-c2cn3ccc(C)cc3n2)cc1 48.2%
CCOC(=O)/C(=C\c1ccc([N+](=O)[O-])cc1)C(=O)c1cc(C(C)=O)c(Nc2ccccc2)s1 55.7%
O=C(O)c1ccc(N/N=C/c2ccc3ncccc3c2)cc1 44.3%
COC(=O)CCNc1ccc2c(c1)OCCO2 45.2%
Cc1nnc(N/N=C/c2ccccn2)[nH]c1=O 60.6%
Cc1cc2ccccc2n1CCNC(=O)COc1ccc2ccccc2c1 52.5%

inhibition, inactive:
NC(=O)C1(Nc2ccccc2Cl)CCCC1 -6.12%
Cc1ccc(-c2nc3ccc(Cl)cn3c2Cc2ccccc2)cc1 -21.9%
C[C@@H]1CN([C@@H](C)CO)C(=O)c2cc(NS(C)(=O)=O)ccc2O[C@@H](C)CCCCO[C@H]1CN(C)C(=O)Nc1ccc2c(c1)OCO2 -2.68%
COc1cccc(NC(=O)N(C)C[C@@H]2Oc3ncc(Br)cc3C(=O)N([C@@H](C)CO)C[C@H]2C)c1 1.17%
C[C@H]1CN([C@@H](C)CO)C(=O)CCCn2cc(nn2)CO[C@@H]1CN(C)S(=O)(=O)c1ccc(-n2cccn2)cc1 4.52%
CCN(C(=O)Nc1cccc2ccccc12)c1ccccc1 2.61%
O=C(c1ccccc1)N1CCN(c2cc(-c3ccccc3)nc3cc(-c4cccc(Cl)c4)nn23)CC1 -2.14%
CCc1nnc(NC(=O)c2ccc(S(=O)(=O)NC3CCCCC3)cc2)s1 -6.69%
CCC(=O)c1ccc(OCC(O)CN2CCN(c3cccc(C(F)(F)F)c3)CC2)cc1 (configuration not stated) 1.92%
Cc1cccc(C(=O)OCC(=O)Nc2sccc2C(N)=O)c1C -0.574%
O=C1c2ccccc2C(O)N1Cc1ccccc1Cl (configuration not stated) -5.54%
O=C(CC(CC(=O)c1ccccc1)c1ccco1)c1ccccc1 -17.7%
C[C@@H]1CN([C@@H](C)CO)C(=O)c2cc(Br)cnc2O[C@@H]1CN(C)C(=O)C1CCCCC1 -0.141%
COc1ccc(OCC(=O)N2CCN(C(=O)c3cccs3)CC2)cc1 -13.6%
COc1ccccc1-n1c(SCC(=O)Nc2ccc(Cl)cc2)nc(O)c(Cc2ccccc2)c1=O -7.65%
CC1(C)C2CCC1(C)C(OC(=O)c1ccc(O)cc1)C2 (configuration not stated) -2.13%
COc1ccc(-c2ccc(CN3C(CC(C)C)C(=O)N(Cc4cn(CC5CCCCC5)nn4)CCS3(=O)=O)cc2)cc1 (configuration not stated) 17.4%
COc1ccc2c(c1OC)C(=O)OC2Nc1nc(-c2ccccc2)cs1 (configuration not stated) 22.9%
CC(=O)c1ccccc1NC(=O)COC(=O)C1COc2ccccc2O1 (configuration not stated) -0.0295%
Cc1sc2nc(CC(N)=O)[nH]c(=O)c2c1-c1ccccc1 -10.6%
CC(C)c1cc(N=O)cc(C(C)C)c1O 11.3%
C[C@H](CO)N1C[C@H](C)[C@H](CN(C)C(=O)c2ccncc2)OCc2ccccc2-c2c(n(C)c3ccccc23)C1=O 2.77%
Cc1cccc(N(C(=O)Cn2nnc(-c3ccc(C)o3)n2)C(C(=O)NC2CCCC2)c2ccncc2)c1 (configuration not stated) 9.95%
Cc1ccc([C@H]2C[C@H](O)[C@@H](n3cc(COC(=O)c4ccccc4)nn3)CN2C(=O)C2CCCCC2)cc1 7.15%
Cc1ccc(Cc2c(-c3ccc(C)cc3)nc3c4ccccc4ccn23)cc1 -19.4%
COc1ccc(OC(C)C(=O)Nc2cccnc2)cc1 (configuration not stated) -0.732%
Cc1ccc2cccc([N+](=O)[O-])c2n1 7.19%
COc1ccc(C(=O)NC2=NCCS2)c(OC)c1 14.4%
COc1cccc2cc(C(=O)N3CCN(C(=O)c4ccccc4)CC3)c(=O)oc12 -0.766%
COc1cc(C(=O)OCCCN2CCOCC2)cc(OC)c1OC 1.26%
CCc1ccccc1OCC(=O)Nc1nnc(C2CC2)s1 -2.82%
COc1ccc(NC(=O)C(NC(C)=O)C(=O)NCc2ccccc2Cl)cc1 (configuration not stated) -2.84%
CCN(CC)c1ccc(NC(=O)c2ccc(Cl)nc2)cc1 2.91%
CC(C)N=C1CCCC1C(=S)SSC(=S)C1CCCC1=NC(C)C (configuration not stated) 24.4%
CCN1CCCC1CNC(=O)c1ccc2c(c1)NC(=O)/C(=C\c1ccccc1F)S2 (configuration not stated) -8.19%
CC(=O)Nc1ccc2c3c(ccc([N+](=O)[O-])c13)CC2 3.38%
Cc1ccc(NC(=O)c2cccc(S(=O)(=O)N3CCCc4ccccc43)c2)nc1 16.9%
COC(=O)c1sc(NC(=S)NC(=O)c2ccc(C)cc2)nc1C -2.09%
N=C1C(c2nc3ccccc3s2)=C(O)CN1NC(=O)c1ccc([N+](=O)[O-])cc1 -6.15%
CCn1c(/C=N/NC(=O)c2ccc(OC)cc2)nc2ccccc21 4.88%
CC1CCCC(C)N1C(=O)COC(=O)c1ccccc1C(=O)c1ccccc1 (configuration not stated) -3.93%
COc1ccc(CCNC(=O)C2CCCN2C(=O)Nc2ccccc2)cc1OC (configuration not stated) -0.848%
OC(COc1ccc2c(c1)CCC2)CN1CCN(c2cccc(Cl)c2)CC1 (configuration not stated) -1.09%
O=C1CCC(=O)N1CCC(=O)N(C(=O)NC1CCCCC1)C1CCCCC1 -0.58%
O=C(OCC(=O)N1CCCCCC1)c1cccc(Cl)c1Cl -36.1%
COc1cc(OC)nc(N/N=C(\c2ccccc2)c2ccncc2)n1 3.44%
